An excerpt weighted towards active compounds, which were near 18% of everything screened.
GCN5L2 inh – inhibitors of human GCN5L2 histone acetyltransferase. 390,000 tested, 0.21% active. GCN5L2 HAT assay, ThioGlo1 CoA-SH fluorescence. AID 504327. Q92830. Potency, µM (series often up to 58.9 µM), for the others: at the top dose activity change, negative = inhibition, actives largely listed as inhibitors
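ThioGlo1-coupled HAT assay: 20nM GCN5L2, 70uM acetyl-CoA, 75uM H3(1-25) peptide, pH 7.5. Fluorescence read at 340/540nm at start and after 20 min at room temperature.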
VDR inhibitor – vitamin D3 receptor (human) inhibition | VDR-SRC2-3 peptide fluorescence polarization, 2 h | Potency, µM, without a hit: max response, negative = inhibition, actives largely listed as inhibitors | 400,000 tested, 0.93% active
Target sequence (P11473 whole entry, looked up): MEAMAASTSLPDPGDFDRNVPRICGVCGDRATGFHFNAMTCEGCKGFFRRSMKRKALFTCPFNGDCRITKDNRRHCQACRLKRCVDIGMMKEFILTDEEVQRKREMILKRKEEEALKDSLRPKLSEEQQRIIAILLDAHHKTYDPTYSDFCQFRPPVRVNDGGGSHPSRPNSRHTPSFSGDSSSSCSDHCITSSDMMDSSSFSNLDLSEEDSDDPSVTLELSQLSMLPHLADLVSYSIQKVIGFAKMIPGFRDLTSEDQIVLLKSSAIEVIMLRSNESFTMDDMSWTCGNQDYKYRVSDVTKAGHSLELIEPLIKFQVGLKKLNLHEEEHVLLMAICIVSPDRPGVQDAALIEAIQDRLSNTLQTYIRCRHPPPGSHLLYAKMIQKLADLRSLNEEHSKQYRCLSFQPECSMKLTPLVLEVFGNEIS
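Fluorescence polarization assay measuring small-molecule disruption of VDR binding to the coregulator peptide SRC2-3. Compounds were pin-transferred (23 nl) into the reagent mix and incubated 2 h at room temperature before reading.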
DT40 TDP1 no CPT – qHTS for Inhibitors of human tyrosyl-DNA phosphodiesterase 1 (TDP1): qHTS in cells in absence of CPT | Potency, µM (series often up to 46.2 µM), without a hit: top-dose activity change, negative = growth inhibition, usual class: inhibitors | AID 686978, 2013 | DT40 Tdp1-/- hTDP1 cells, no CPT, ATP luminescence, 48 h | 420,000 tested, 15% active; further: nearly all actives have a fitted effect of over 55% in size
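No-CPT arm: Tdp1-/-;hTDP1 DT40 cells (400/well) plus compounds, incubated ≥48 hr at 37 °C. Readout CellTiter-Glo luminescence.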
TDP1 block – blocks human tyrosyl-DNA phosphodiesterase 1; Q9NUW8; recombinant TDP1, AlphaScreen DNA substrate cleavage; Potency, µM (series often up to 130 µM), inactives show top-dose activity change, negative = inhibition, usual class: inhibitors; 350,000 tested, 0.28% active; AID 485290; further: nearly all actives have a fitted effect of over 40% in size
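Enzyme-compound mixtures sat 15 min at room temperature, followed by a 5 min reaction with 15 nM final substrate and 10 min with AlphaScreen beads. Recombinant human Tdp1 was used at 1 nM final.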
DT40 TDP1 CPT – DT40-hTDP1 cell growth loss with CPT | Potency, µM (series often up to 46.2 µM), without a hit: at the highest dose activity change, negative = growth inhibition, actives largely listed as inhibitors | 420,000 tested, 12% active | AID 686979 | chicken DT40 Tdp1-/-;hTDP1 cells + 20 nM CPT, ATP luminescence, 48 h; further: nearly all actives have a fitted effect of over 55% in size
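Chicken DT40 Tdp1-/- cells complemented with human TDP1, 400 cells/well, exposed to compounds plus 20 nM camptothecin for at least 48 h at 37 C; viability read as ATP content by CellTiter-Glo luminescence.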
PLK1 PBD block – inhibitors of human PLK1 polo-box domain binding | Plk1 PBD binding of FITC phosphopeptide, fluorescence polarization | 360,000 tested, 2.8% active | P53350 | Potency, µM, for inactives: max response, negative = inhibition, usual class: inhibitors | AID 720504; further: series mostly up to about 57 µM; nearly all actives have a fitted effect of over 65% in size
* hit, by the source's call; ? = inconclusive; nt = no result given; [ ] = remark or other dose. The call rests on the fitted dose curve; in most records, active means well fitted curve in the direction sought with a large enough effect; inconclusive means small, poorly fitted or top-dose-only effect, or another doubt; inactive means no such curve, though single readings can be large; an effect the other way counts as inactive or inconclusive. On the % scale 0 is the no-effect control and ±100 the full control effect; potency means the concentration at half of the fitted maximal effect.

SMILES	GCN5L2 inh	VDR inhibitor	DT40 TDP1 no CPT	TDP1 block	DT40 TDP1 CPT	PLK1 PBD block
CCOC(=O)C1(Cc2ccccc2)CCCN(Cc2cccc(C(C)=O)c2)C1 (stereo not given)	-2%	0%	16µM*	4%	?	0%
CC(=O)NC(C)(c1ccccc1)c1nc(-c2csc3ccccc23)cs1 (stereo not given)	nt	nt	16µM*	nt	21µM*	-3%
O=C(/C=C/c1ccccc1[N+](=O)[O-])NCc1cccnc1	-1%	6%	10%	2%	1%	-7%
NC(=O)C1CC(=O)N(c2ccc(OCc3ccc(Cl)cc3Cl)cc2)C1 (stereo not given)	-3%	2%	-50%	3%	-25%	3%
CCOC(=O)c1ccc(CNc2ncnc3nc[nH]c23)cc1	nt	4%	11µM*	3%	4µM*	nt
CC1=C(C(=O)Nc2cc(C(=O)NCCC(C)C)ccc2C)SCCO1	-2%	-1%	11%	nt	-7%	-17%
Cc1ccc(CNC(=O)c2ccc(CSCc3ccccc3C)o2)cc1	-2%	-4%	?	-3%	?	nt
Cn1c(=O)c2c(nc(NCCCO)n2CCc2ccccc2)n(C)c1=O	-5%	-1%	-30%	5%	-13%	-4%
Cn1cc(C2=C(c3cn(CCCSC(=N)N)c4ccccc34)C(=O)NC2=O)c2ccccc21	-12%	-5%	0.71µM*	27%	0.63µM*	nt
COc1cccc(/C=N\NC(=O)C2C(=O)NCC2c2ccccc2)c1O (stereo not given)	3%	13%	23µM*	0%	?	1%
CC(C)CN(C)c1ccc(/C=C2\C=Cc3ccccc32)cc1	nt	nt	2.5µM*	nt	2.8µM*	nt
COc1ccc(CNC(=O)c2cc3ccccc3oc2=O)cc1	1%	38%	9%	nt	-12%	-18%
Cc1ccc(N(Cc2ccccc2)C(=O)c2cc(S(=O)(=O)N3CCOCC3)ccc2Cl)cc1	-8%	15%	7.3µM*	3%[0.505 µM]	12µM*	-5%
CC1(C(=O)Nc2ccc3c(c2)OCCO3)CN(S(C)(=O)=O)CC(=O)N1CCCn1ccnc1 (stereo not given)	nt	nt	12%	nt	-1%	-15%
COc1ccc(OC)c(-n2cnc3cc(C(=O)NCCc4ccccc4)ccc32)c1	-7%	6%	?	7%	?	nt
COc1cc2cc(CN(CCCN3CCOCC3)C(=O)Nc3ccc(F)cc3)c(=O)[nH]c2cc1OC	-1%	-13%	?	0%	-29%	5%
CC(=O)Nc1ccc(NC(=O)c2ccc(Cl)c(S(=O)(=O)N3CCc4ccccc43)c2)cc1	nt	0%	4.6µM*	nt	?	1%
COc1ccc(-n2cc(C(=O)c3cc4ccccc4oc3=O)c(C(C)=O)n2)cc1	-14%	2%	?	0%	23µM*	-6%
COc1ccccc1NC(=O)c1cc2c([nH]c1=O)CC(C)(C)CC2=O	1%	14%	-2%	5%	-1%	nt
COc1ccc(-c2nc(CCNS(=O)(=O)c3ccc4c(c3)OCCO4)cs2)cc1	-8%	2%	16µM*	4%	18µM*	0%
CCN(CC)CCCC(C)n1c(-c2ccccc2)nc2c(NCCO)nc(C)nc21 (stereo not given)	nt	nt	nt	9%	nt	nt
COc1ccc(-[n+]2c(C)cc(/C=C3\Sc4ccccc4N3C)cc2C)cc1	-10%	-10%	0.0073µM*	5%	0.015µM*	17%
c1ccc2c(c1)Cn1nnnc1-2	2%	1%	-5%	3%	-1%	-12%
CC(C)Cc1nc2cc(NS(=O)(=O)N(C)C)cc(C(=O)N3CCSCC3)c2n1C	nt	nt	2%	nt	-3%[9.04 µM]	nt
CC1(C)CC2(CC(c3ccccc3)Oc3cc(O)ccc32)NC(=O)N1 (stereo not given)	?	nt	nt	-5%	nt	nt
SMILES	GCN5L2 inh	VDR inhibitor	DT40 TDP1 no CPT	TDP1 block	DT40 TDP1 CPT	PLK1 PBD block
Cc1ccc(OCC(=O)Nc2nonc2-c2ccc(Br)cc2)cc1	-12%	1%	-18%	11%	-6%	nt
COc1cc(CN2CCCC(n3cc(C(=O)N4CCCCC4)nn3)C2)cc(OC)c1OC (stereo not given)	nt	nt	-2%	nt	-10%[9.04 µM]	nt
COc1ccc(CNc2ncnc3c2c(-c2ccccc2)cn3-c2ccccc2)cc1	-4%	-2%	21µM*	2%	?	nt
COc1cc(-c2nc(S(=O)(=O)c3ccc(C)cc3)c(N3CCOCC3)o2)cc(OC)c1OC	-27%	79µM*	9.2µM*	12%	12µM*	-14%
Cc1cccc(CNc2ncnc3ccc(-c4cccc(Cl)c4)cc23)c1	-16%	nt	nt	nt	nt	nt
CC(C)CC1NC(=O)c2cc3ccccc3cc2-n2c1nc1ccc(F)cc1c2=O (stereo not given)	nt	nt	23µM*	nt	23µM*	-4%
COc1ccccc1N1CCN(C(=O)c2[nH]c(C(F)(F)F)nc2-c2ccccc2)CC1	nt	nt	5.8µM*	nt	6.5µM*	-5%
COc1ccc2nc3n(c(=O)c2c1)-c1cc2ccccc2cc1C(=O)NC3Cc1ccc(O)cc1 (stereo not given)	nt	nt	18µM*	nt	?	-11%
N[C@@H](C(=O)N[C@@H]1C(=O)N2C(C(=O)O)=C(Cl)CC[C@H]12)c1ccccc1	nt	nt	-19%	nt	-1%	nt
COc1cccc(CN(C)C(=O)c2ccc(S(=O)(=O)Nc3cccc(C)c3C)cc2)c1OC	nt	nt	18µM*	nt	18µM*	0%
COc1ccc(N2C(S)=C(C#N)C(=O)NC2c2ccc(OC)c(OC)c2)cc1 (stereo not given)	-5%	40µM*	-15%	-2%	?	-28%
N#CCCn1c(=O)c(-c2ccc(Cl)cc2)nc2cnc(N3CCOCC3)nc21	-11%	-5%	21%	nt	5%	nt
Cc1noc(C)c1C(=O)N1CCC2(CCCN(Cc3ccccc3)C2)CC1	-4%	-14%	-7%	nt	4%	nt
CCOC(=O)C1CCCCN1S(=O)(=O)c1ccc2c(c1)CC(C)N2C(=O)C1CCC1 (stereo not given)	-4%	-9%	9.2µM*	1%	23µM*	2%
CCC/C=C(\CCC)C(NC(=O)c1ccc(-c2ccccc2)cc1)c1ccc(C(=O)OC)cc1 (stereo not given)	nt	nt	nt	-6%	nt	nt
O=C(NCc1ccccc1Cl)NCc1noc2ccccc12	0%	10%	9.2µM*	-3%	?	nt
